# Test results: PubChem BioAssay (NCI)
# The panel holds about 83,000 compounds, 20% with a hit somewhere; the sample as a whole holds those more often.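 How to read the values: 0–100, growth inhibition (40 = 60% inhibited); 0, no net growth; -100 to 0, cell death (-40 = 40% of starting cells died; -100 = all dead).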 Values without a mark were called inactive. Activity calls are given as the source filed them. Rule for the calls: active = growth percent below 10; inactive = the rest.
# Tested on: MDA-MB-231 breast
# Test: NCI-60 one-dose screen, 48 h (100 = growth as untreated, 0 = no growth, -100 = all killed)
# Details: 10 µM unless noted
row,Compound,growth
1,Cc1ccc(S(=O)(=O)NCCCNc2nccc(-c3c(-c4ccccc4)nc4sccn34)n2)cc1,18.3%
2,Cc1cc(-c2ccccc2)c(C)n1Cc1ccc(Cl)cc1,67%
3,CN(C)c1ccc(C2CC(c3ccccc3)=NN2/C=C2\SC(=O)NC2=O)cc1 (stereo not given),93.3%
4,C=C1C(=O)O[C@H]2[C@H]1CC/C(COC(=O)NCCc1ccc(OC)cc1)=C\CC[C@@]1(C)O[C@@H]21,1.63% (active)
5,O=C(CCCn1c(=O)c2sc3ccccc3c2n2nnc(-c3ccccc3)c12)NCCc1cnc[nH]1,-70.8% (active)
6,O=C1c2ccccc2C(=O)c2c1oc1oc3c(c(=O)c21)c(=O)n(-c1ccccc1)c1ccccc31,97.3%
7,COc1ccc(Cn2c(SC)nc(=O)n(Cc3ccc(Cl)cc3)c2=O)cc1,99.4%
8,COc1cc(CNC(=O)CCSc2nc3ccccc3c(=O)n2Cc2cc(OC)c(OC)c(OC)c2)cc(OC)c1OC,46%
9,O=C(COc1ccccc1)N1N=C(c2ccc(Cl)cc2)CC1c1c[nH]c2ccccc12 (stereo not given),47.7%
10,CC(=O)n1cc([C@H]2CC[C@H](c3cn(C(C)=O)c4ccccc34)c3c2[nH]c2ccccc32)c2ccccc21,70.8%
11,CCN(CC)CCCC(C)N=c1cc(Nc2cc(=NC(C)CCCN(CC)CC)c3cc(OC)ccc3o2)oc2ccc(OC)cc12 (stereo not given),-51.7% (active)
12,CC1(C)OC2COC3(C(=O)O)OC(C)(C)OC3C2O1 (stereo not given),88.3%
13,Cc1ccc(Cn2c(-c3nonc3N)nc3ccccc32)cc1,83.5%
14,COc1cc2nc(N3CCC[C@@H](NC4=CC(=O)c5ccccc5C4=O)C3)nc(N)c2cc1OC,-71.2% (active)
15,O=C(Nc1ccc(Cl)cc1)c1cc(-c2ccc(F)cc2)c2sc(=O)[nH]c2n1,5.74% (active)
16,Cc1cc(C)c(S(=O)(=O)N2CCN(c3cc4c(cc3F)c(=O)c(C(=O)O)cn4C3CC3)CC2)c(C)c1,84.6%
17,O=C(CCCn1c2c(sc3ccccc32)c(=O)n2nnc(-c3ccccc3)c12)NCCc1cnc[nH]1,-47.2% (active)
18,COc1ccc2c(c1)NC(=O)CN2c1nc(NC2CC2)nc2ccccc12,14.9%
19,C=C1C(=O)O[C@H]2[C@H](O)[C@@H](C)CCC/C(C)=C/CC[C@@]3(C)O[C@@H]3C[C@@H]12,77.9%
20,COc1ccc(/C=C/C(=O)c2cc(OC)c(OC)c(OC)c2)cc1OCc1cn(Cc2ccc(F)cc2)nn1,81.8%
21,O=C(CCC(=O)OC1CCCC1)OC1CCCC1,105%
22,CCN(C(=O)c1cc2ncccc2[nH]1)[C@H]1CCC[C@@H](NCc2cccc(F)c2)C1,91.4%
23,CCCCCCCCCCCCCCCCC(Br)C(=O)O (stereo not given),115%
24,COc1cc2nc(Cl)nc(NCCO)c2cc1OC,109%
25,CCOC(=O)C1=C(CSC(=S)N(C2CCCCC2)C2CCCCC2)N(C)C(=O)NC1c1ccccc1 (stereo not given),62.9%
26,CC1=C(C#N)C(C)(C)C(C#N)=C(C)N1,104%

# Tested on: RXF 393 renal
# Test: as above
# Details: 10 µM unless noted
row,Compound,growth
1,CCOC(=O)[C@H](CSSc1ncnc2cc[nH]c12)NC(=O)[C@@H](C)c1ccc2cc(OC)ccc2c1,57.9%
2,CC(C)C[C@H](NC(=O)Cn1ccc(NCc2ccccc2)cc1=O)B(O)O,-51.7% (active)
3,COc1ccc(C(=O)c2cc(OC)c(OC)c(OC)c2)cc1/C=C/C(=O)c1ccc(O)cc1,35.1%
4,Cc1cccc(NC(=O)c2sc3nc4c(cc3c2N)CCC4)c1C,-4.81% (active)
5,COc1cc(-c2cc(/C=C3\CCCCC3=O)[nH]n2)cc(OC)c1OC,96.1%
6,COc1cccc(C2CC(=O)Nc3c2c(C)nn3-c2nc3ccccc3[nH]2)c1OC (stereo not given),64.2%
7,CCNC(=O)C1CCCN1C(=O)C(CCCN=C(N)N)NC(=O)C(CC(C)C)NC(=O)C(CC(C)C)NC(=O)C(Cc1ccc(O)cc1)NC(=O)C(CO)NC(=O)C(Cc1c[nH]c2ccccc12)NC(=O)C(Cc1cnc[nH]1)NC(=O)C1CCC(=O)N1 (stereo not given),28.4%
8,COc1ccc(-c2nc3sccn3c2-c2ccnc(NCCCNS(=O)(=O)c3ccc(F)cc3)n2)cc1,52.9%
9,CCCCCC(=O)OCc1ccccc1,105%
10,CN(C)c1nc(N)c(N=O)c(N)n1,118%
11,COc1ccc(Cn2cc(COc3cc(/C=C/C(=O)c4cc(OC)c(OC)c(OC)c4)ccc3OC)nn2)cc1,90.3%
12,CCOC(=O)C(Cc1ccccc1)n1c(O)c(C=Nc2ccc(C(=O)OCCN(CC)CC)cc2)sc1=O (stereo not given),84.7%
13,COc1cc(Cn2c(SCC(=O)Nc3ccc(Cl)cc3)nc3ccccc3c2=O)cc(OC)c1OC,19.1%
14,Cc1ccc(S(=O)(=O)NCCCNc2nccc(-c3c(-c4ccccc4)nc4sccn34)n2)cc1,65%
15,Cc1cc(-c2ccccc2)c(C)n1Cc1ccc(Cl)cc1,61.4%
16,CN(C)c1ccc(C2CC(c3ccccc3)=NN2/C=C2\SC(=O)NC2=O)cc1 (stereo not given),96.5%
17,C=C1C(=O)O[C@H]2[C@H]1CC/C(COC(=O)NCCc1ccc(OC)cc1)=C\CC[C@@]1(C)O[C@@H]21,-30.6% (active)
18,O=C(CCCn1c(=O)c2sc3ccccc3c2n2nnc(-c3ccccc3)c12)NCCc1cnc[nH]1,-46.2% (active)
19,O=C1c2ccccc2C(=O)c2c1oc1oc3c(c(=O)c21)c(=O)n(-c1ccccc1)c1ccccc31,-14.1% (active)
20,COc1ccc(Cn2c(SC)nc(=O)n(Cc3ccc(Cl)cc3)c2=O)cc1,107%

row,Compound,growth
1,COc1cc(CNC(=O)CCSc2nc3ccccc3c(=O)n2Cc2cc(OC)c(OC)c(OC)c2)cc(OC)c1OC,43.6%
2,O=C(COc1ccccc1)N1N=C(c2ccc(Cl)cc2)CC1c1c[nH]c2ccccc12 (stereo not given),103%
3,CC(=O)n1cc([C@H]2CC[C@H](c3cn(C(C)=O)c4ccccc34)c3c2[nH]c2ccccc32)c2ccccc21,96.5%
4,CCN(CC)CCCC(C)N=c1cc(Nc2cc(=NC(C)CCCN(CC)CC)c3cc(OC)ccc3o2)oc2ccc(OC)cc12 (stereo not given),-68.4% (active)
5,CC1(C)OC2COC3(C(=O)O)OC(C)(C)OC3C2O1 (stereo not given),111%
6,Cc1ccc(Cn2c(-c3nonc3N)nc3ccccc32)cc1,82.1%
7,COc1cc2nc(N3CCC[C@@H](NC4=CC(=O)c5ccccc5C4=O)C3)nc(N)c2cc1OC,-76.3% (active)
8,O=C(Nc1ccc(Cl)cc1)c1cc(-c2ccc(F)cc2)c2sc(=O)[nH]c2n1,5.27% (active)
9,Cc1cc(C)c(S(=O)(=O)N2CCN(c3cc4c(cc3F)c(=O)c(C(=O)O)cn4C3CC3)CC2)c(C)c1,51.3%
10,O=C(CCCn1c2c(sc3ccccc32)c(=O)n2nnc(-c3ccccc3)c12)NCCc1cnc[nH]1,-66.9% (active)
11,COc1ccc2c(c1)NC(=O)CN2c1nc(NC2CC2)nc2ccccc12,39.2%
12,C=C1C(=O)O[C@H]2[C@H](O)[C@@H](C)CCC/C(C)=C/CC[C@@]3(C)O[C@@H]3C[C@@H]12,53.1%
13,COc1ccc(/C=C/C(=O)c2cc(OC)c(OC)c(OC)c2)cc1OCc1cn(Cc2ccc(F)cc2)nn1,72.2%
14,O=C(CCC(=O)OC1CCCC1)OC1CCCC1,97.6%
15,CCN(C(=O)c1cc2ncccc2[nH]1)[C@H]1CCC[C@@H](NCc2cccc(F)c2)C1,95.1%
16,CCCCCCCCCCCCCCCCC(Br)C(=O)O (stereo not given),105%
17,COc1cc2nc(Cl)nc(NCCO)c2cc1OC,107%
18,CCOC(=O)C1=C(CSC(=S)N(C2CCCCC2)C2CCCCC2)N(C)C(=O)NC1c1ccccc1 (stereo not given),43.6%
19,CC1=C(C#N)C(C)(C)C(C#N)=C(C)N1,117%
